Source: PubChem
OTUD3 inh: inhibitors of human OTUD3 deubiquitinase | OTU domain-containing protein 3 (Homo sapiens), Q5T2D3 | 47,000 tested, 0.7% active | purified OTUD3, Ub-rhodamine fluorescence, 2 h | inhibition, % at 25 µM
USP30 block: inhibitors of human USP30 deubiquitinase; Ubiquitin carboxyl-terminal hydrolase 30 (Homo sapiens), Q70CQ3; purified USP30, Ub-rhodamine cleavage fluorescence; inhibition, % at 25 µM; 47,000 tested, 5.3% active; AID 1645860, 2021
USP28 block: inhibitors of human USP28 deubiquitinase. AID 1645857, 2021. purified USP28, Ub-rhodamine cleavage fluorescence, 30 min. 47,000 tested, 3% active. inhibition, % at 25 µM
USP17 inh: inhibitors of human USP17 deubiquitinase; Ubiquitin carboxyl-terminal hydrolase 17-like protein 5 (Homo sapiens), A8MUK1; purified USP17, Ub-rhodamine cleavage fluorescence, 3 h; inhibition, % at 50 µM; 47,000 tested, 6.5% active
An asterisk follows results filed as active; nt = no result given. An excerpt weighted towards active compounds, which were near 11% of everything screened. Rule as the data show it: active = inhibition above about 30%; inactive = the rest.

SMILES	OTUD3 inh	USP30 block	USP28 block	USP17 inh
Nc1ncnc2c1c(-c1ccccc1)c(-c1ccccc1)n2CCc1ccc(F)cc1	11	45*	0	44*
CCOC(=O)c1nn(-c2ccc(F)cc2)c2c1CCCCC2	8	13	36*	12
O=C(Cc1ccc(-n2c(=O)c3ccccc3n(Cc3cccc(F)c3)c2=O)cc1)NC1CCCC1	5	-25	4	-1
Cc1c(C(=O)CSc2ncnc3c2oc2ccccc23)c2ccccc2n1C	10	16	0	21
Brc1ccc(Nc2nc(-c3ccccn3)nc3ccccc23)cc1	51*	90*	93*	52*
O=C1c2ccccc2C2(CCCC2)C(=O)N1Cc1ccccc1	9	6	14	33*
CCn1cnc2c1c(=O)n(CC(=O)NCc1ccc3c(c1)OCO3)c(=O)n2Cc1ccccc1	14	-71	8	37*
Cc1ccc(S(=O)(=O)N(C)c2ccccc2C(=O)NCc2ccc3c(c2)OCO3)cc1	-1	3	-9	-9
CC(C)CCN1C(=O)C2C(C(=O)Nc3ccc(F)cc3)C3(C)C=CC2(O3)C1C(=O)NC1CCCCC1 (centres undefined)	13	36*	17	24
COc1ccc(S(=O)(=O)N(C)C)cc1NC(=O)COC(=O)c1ccccc1	-4	14	15	43*
CC(=O)c1cccc(NC(=O)Nc2ccc(CCc3nc4ccccc4n3C)cc2)c1	11	19	21	33*
FC(F)(F)c1cccc(Nc2nnc(-c3cccnc3)s2)c1	2	22	-2	50*
CCOc1ccc2ncc(S(=O)(=O)c3ccc(OC)cc3)c(N3CCC4(CC3)OCCO4)c2c1	9	7	0	5
O=C(Cn1cnc2c(cnn2-c2ccc(Cl)cc2)c1=O)NCc1ccccc1Cl	36*	29	9	55*
CCN(c1ccccc1)S(=O)(=O)c1ccc(C(=O)Nc2nc3ccc(F)cc3s2)cc1	-26	-230	-30	55*
CC(NC(=O)Cc1cc(-c2ccc(F)cc2)on1)c1ccccc1 (centres undefined)	8	21	6	31*
COc1cccc(-c2cnc([C@@H]3COCCN3Cc3csnn3)[nH]2)c1	-13	-17	9	-74
CO[C@H]1/C=C/[C@@](C)(O)/C=C/C(=O)O[C@H](C)[C@@H](C)CC/C=C/1C	4	39*	5	-1
Cc1cc(Nc2ccc(C(=O)N3CCCCC3)cc2)n2nc(-c3cccnc3)nc2n1	7	21	7	-2
O=C(NCc1ccccc1)c1nc2n(n1)-c1ccccc1S(=O)(=O)N2	5	34*	12	3
O=C(Nc1ccc2c(c1)OCO2)c1cnc(N2CCOCC2)nc1	0	0	17	40*
COc1ccc(C(=O)Nc2cccc(N3CCCCC3=O)c2)cc1	2	8	10	-3
O=C(Nc1cccc(Cl)c1)N1CCN(c2cc(C(F)(F)F)ccn2)CC1	-3	26	-1	59*
CSc1ccccc1C(=O)Nc1sc2c(c1C(N)=O)CCCCC2	7	-2	29	38*
COc1ccccc1CNC(=O)CCNS(=O)(=O)c1ccc2c(c1)CCN2C(C)=O	1	11	9	-1
SMILES	OTUD3 inh	USP30 block	USP28 block	USP17 inh
N#Cc1c(N)nc2c(c1N)C(c1ccccc1)CO2 (centres undefined)	4	58*	18	44*
O=C(Nc1ccc(N2CCOCC2)cc1)c1ccc(-c2ccc(N3CCCC3)nn2)cc1	0	-20	7	51*
Cn1cc(C(=O)N2CC[C@@H]3[C@@H]2CCN3Cc2ccoc2)cn1	0	0	-4	-11
CC(C(=O)Nc1ccc(C#N)cc1)(C(F)(F)F)C(F)(F)F	-3	-16	-8	-1
Cc1ccc2c(c1)N(S(C)(=O)=O)CC(C(=O)NCc1ccccc1Cl)O2 (centres undefined)	-3	4	3	-1
CC(C)c1ccc(N2CCN(CC3CC3)C2=O)cc1	6	8	22	14
Cc1cccc(NC(=O)N2CCC3(CC2)NC(=O)C(C)NC3=O)c1 (centres undefined)	2	-1	-3	4
O=C(COc1ccccc1-c1nnc(-c2ccccc2)o1)NCc1ccccc1F	0	-2	-9	5
Cc1cccc(CNc2nc(N3CCN(C)CC3)nc3c2cnn3C)c1	2	3	1	-10
Cc1ccc(NC(=O)Cn2c(=O)n(-c3ccc(CC(=O)NCc4ccco4)cc3)c(=O)c3sccc32)c(C)c1	-2	nt	nt	69*
N#Cc1ccc(C(=O)Nc2cnc(N3CCCCCC3)nc2)cc1	0	nt	nt	53*
Cc1cc(C)c2cc3c(nc2c1)OC(=O)N(Cc1ccco1)C3	10	30	40*	56*
CCCN1C(=O)C2C(C(=O)Nc3ccc(Oc4ccccc4)cc3)C3C=CC2(O3)C1C(=O)NC1CCCCC1 (centres undefined)	4	0	-7	0
Cc1cccc2c(=O)n(C3CCN(S(=O)(=O)c4ccccc4)CC3)cnc12	1	9	3	44*
CC(=O)Nc1ccc(S(=O)(=O)N2CCC(C(=O)NCCc3ccc(Cl)cc3)CC2)cc1	19	34*	22	18
CCCc1nc2sc3c(NCc4ccco4)ncnc3c2c2c1CCC2	-28	-21	80*	-13
CCCn1nnc2cc(S(=O)(=O)N3CCCC(C(=O)NCCc4ccco4)C3)ccc21 (centres undefined)	7	-52	10	39*
Cc1ccc(C)c(Cn2nnc3c(=O)[nH]c(C4CCN(S(=O)(=O)c5ccc(S(=O)(=O)NC6CC6)cc5)CC4)nc32)c1	20	52*	42*	30*
O=C(NC1CCCCCC1)C1CCCN(S(=O)(=O)N2CCCC2)C1 (centres undefined)	-1	0	0	3
Cc1cccc(C(=O)OCC(=O)Nc2ccc(N3CCOCC3)cc2)c1O	8	9	4	32*
Cc1ccc(CNC(=O)c2ccccc2OCc2ccc(Cl)cc2)cc1	12	24	17	11
COc1cc(OC)c2c(c1)C(=O)C1=C(COC(C)(O)C1)C2=O (centres undefined)	13	-16	37*	82*
CCc1cc2c3c([nH]c2cc1S(=O)(=O)NCc1ccccc1Cl)CCCC3=O	8	-17	21	-7
c1coc(-c2nnc([C@H]3CCN(CC4CC4)C3)o2)c1	14	1	9	-14
O=C(c1ccccn1)N1CCOC(Cc2ccccn2)(C(=O)NCc2ccccc2)C1 (centres undefined)	12	9	1	-5
SMILES	OTUD3 inh	USP30 block	USP28 block	USP17 inh
O=C(COc1ccc(F)cc1)Nc1ccc2c(c1)CCC(=O)N2Cc1ccccc1	2	12	10	nt
COc1ccc(Cl)cc1NS(=O)(=O)c1cccc(C(=O)N2CCC(C)CC2)c1	-18	-2	-1	-3
CC(C)C12CN3CC(C(C)C)(CN(C1)C3[C@@H](O)[C@H](O)[C@H](O)[C@@H](O)CO)C2=O (some centres undefined)	22	30*	11	7
CCc1nc(-c2c(C)cc(C)nc2NC(=O)c2ccc(F)cc2)no1	8	21	14	11
Cc1ccc(NC(=O)CC2C(=O)N(Cc3ccccc3)c3nc4ccccc4n32)cc1 (centres undefined)	-9	2	0	32*
O=C1CC(c2ccc(Cl)cc2)c2c(nc(-c3ccccc3)[nH]c2=O)N1 (centres undefined)	6	-2	-7	6
